Shown are actives, neighbours in structure and some others; about 5.7% of the full set was active somewhere.
GLP-1R inv ag = acts as inverse agonist at human GLP-1 receptor; P43220; HEK293 GLP-1R CRE-luciferase, luminescence, 24 h; GLP-1R form is constitutively active; Potency, µM (top dose mostly 38.3 µM), for the others: top-dose activity change, negative = inhibition, hits mostly inhibitors; hit rate 1.6% among 410,000; AID 624417; further: potency means the concentration at half of the fitted maximal effect; on the % scale 0 is the no-effect control and ±100 the full control effect; nearly all actives have a fitted effect of over 55% in size
Target sequence (P43220 whole entry, looked up): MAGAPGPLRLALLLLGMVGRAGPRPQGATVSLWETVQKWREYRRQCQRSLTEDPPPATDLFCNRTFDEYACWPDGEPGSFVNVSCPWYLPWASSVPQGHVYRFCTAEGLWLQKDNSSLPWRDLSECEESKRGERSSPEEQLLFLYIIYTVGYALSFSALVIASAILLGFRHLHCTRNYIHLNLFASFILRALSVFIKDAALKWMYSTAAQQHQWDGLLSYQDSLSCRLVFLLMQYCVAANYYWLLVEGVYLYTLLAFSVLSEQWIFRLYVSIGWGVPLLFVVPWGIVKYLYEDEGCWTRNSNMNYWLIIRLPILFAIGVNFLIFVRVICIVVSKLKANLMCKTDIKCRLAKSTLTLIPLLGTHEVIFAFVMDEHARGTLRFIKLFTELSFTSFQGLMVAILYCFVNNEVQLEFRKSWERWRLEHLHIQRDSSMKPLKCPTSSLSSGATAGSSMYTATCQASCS
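Readout was luciferase luminescence, measured 12 min after detection reagent at room temperature. Beforehand, GLP-1R reporter HEK293 cells had sat 12 h, then received compounds for 24 hr at 37 deg C.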
GLP1R ag = activates the human GLP-1 receptor; HEK293 GLP-1R CRE-luciferase, luminescence, 4-6 h; cells express a hypersensitive GLP-1R form; Potency, µM (highest dose often 45.6 µM), without a hit: at the highest dose activation, usual class: activators; hit rate 0.007% among 380,000; AID 624172; further: potency means the concentration at half of the fitted maximal effect; % of control where 0% means no effect
ClpP mod = qHTS Assay for Activators of ClpP | purified B. subtilis ClpP, FRET peptide cleavage, 20 min | hit rate 1.9% among 340,000 | Potency, µM (titrated, usually from 57.5 µM), inactives show top-dose activity change, negative = active | ATP-dependent Clp protease proteolytic subunit (Bacillus subtilis (strain 168)), P80244; active means well fitted falling curve with a large enough effect; inconclusive means small, poorly fitted or top-dose-only effect; inactive means no such curve, though single readings can be large or run the other way; further: potency means the concentration at half of the fitted maximal effect; the source files actives as falling curves though it sought activators and does not explain the sign; nearly all actives have a fitted effect of over 65% in size
Target sequence (P80244 whole entry, looked up): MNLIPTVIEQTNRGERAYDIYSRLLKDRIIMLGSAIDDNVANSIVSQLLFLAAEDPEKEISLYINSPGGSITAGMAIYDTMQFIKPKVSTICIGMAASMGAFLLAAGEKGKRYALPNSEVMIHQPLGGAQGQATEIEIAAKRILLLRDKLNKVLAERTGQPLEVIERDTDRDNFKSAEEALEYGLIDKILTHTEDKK
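Buffer: 100 mM Tris/HCl pH8, 100 mM KCl, 0.05% low protease BSA, 2.5% glycerol, 0.01% Tween-20. ClpP 10 microg/mL final; 20 min RT; delta FRET normalized to ADEP and DMSO controls.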
DRD3 agonist = activates the human D3 dopamine receptor; P35462; D3R DiscoveRx beta-arrestin cells, luminescence, 90 min; max activation, %; hit rate 0.58% among 410,000; AID 652048; in the data active means max activation above about 30%; further: 0% is about no effect
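Cells at 1500/well, incubated overnight, then treated with pinned compounds (dopamine as control) for 90 min at 37 degrees C. DiscoveRx reagent added for 30 - 60 minutes at room temperature; luminescence read.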
D3 antag = D3 dopamine receptor (human) antagonism; AID 652054; max response, negative = inhibition, %; P35462; hit rate 2.5% among 360,000; D3R cells, DiscoveRx beta-arrestin luminescence, antagonist mode; active compounds read low; in the data active means max response below about -50%; inconclusive means no clear call, values can overlap the other calls; further: on the % scale 0 is the no-effect control and ±100 the full control effect
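Cells plated overnight at 1500 cells/well, then exposed to library compounds with dopamine controls for 90 minutes at 37 degrees C. DiscoveRx reagent added for 30–60 minutes at room temperature; luminescence read, quantitative HTS format.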
GLP1R cytotox = cytotoxicity counter-screen for GLP-1 receptor inverse agonists. hit rate 0.13% among 410,000. AID 624418. HEK293 cAMP-luciferase reporter cells, luminescence, 24 h. Potency, µM (top dose mostly 38.3 µM), without a hit: top-dose activity change, negative = inhibition, usual class: inhibitors;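 further: loss of luciferase light is scored as toxicity; potency means the concentration at half of the fitted maximal effect; on the % scale 0 is the no-effect control and ±100 the full control effect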
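A 23 nL compound transfer followed 12 hours of cell culture at 37 deg C; exposure then lasted 24 hr. Luciferase assay detection reagent was dispensed and plates read for luminescence after a 12 min room-temperature wait.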
* marks the source's active call; other numbers are inactive results; u = inconclusive; x = not tested or not shown; [ ] = dose if it differs, or a comment. Unless noted, the call rests on the fitted dose curve; in most records, active means well fitted curve in the direction sought with a large enough effect; inconclusive means small, poorly fitted or top-dose-only effect, or another doubt; inactive means no such curve, though single readings can be large; an effect the other way counts as inactive or inconclusive.

SMILES	GLP-1R inv ag	GLP1R ag	ClpP mod	DRD3 agonist	D3 antag	GLP1R cytotox
O=C(NCc1ccc(-c2csnn2)cc1)c1cccs1	1.5%	18.4%	x	-6.7	-50.7*	6.6%
CCC(=O)Nc1c(-c2ccc(C)cc2)c(=O)c2ccccc2n1C	12.5%	6.1%	x	8.6	15.3	-15.0%
Cc1ccc2c(c1)c(=O)c(C(=O)c1ccncc1)cn2CC(=O)Nc1ccc(C(C)C)cc1	17.7%	x	19.4%	-21.7	x	-6.1%
COc1ccccc1N1CCN(C(=O)c2cc(-c3ccccc3)nc3c2cnn3C(C)C)CC1	11.2µM*	0.5%	-3.9%	3.0	18.4	4.2%
C#Cc1ccc(NC(=O)C2(C)CCN2C(=O)c2ccccc2CCc2ccccc2)cc1 (stereo not given)	u	1.7%	-1.9%	2.4	-5.1	3.1%
CS(=O)(=O)CCC(C(=O)Nc1cccc(C(F)(F)F)c1)N1Cc2ccccc2C1=O (stereo not given)	-5.9%	x	-1.2%	-0.8	x	21.2%
Cc1ccccc1CNC(=O)CN1CCSc2ccccc21	-26.2%	-0.3%	-2.5%	2.0	x	0.4%
CC1NC(=S)N(Cc2ccccc2)C1=O (stereo not given)	u	9.0%	x	5.6	11.4	-14.1%
OC(COc1cccc2ccccc12)CN1CCN(c2cccc(Cl)c2)CC1 (stereo not given)	u	6.3%	-4.6%	44.8*	-6.1	-38.4%
COc1ccc(C2C3=C(CC(C)(C)CC3=O)Nc3n[nH]c(C)c32)cc1 (stereo not given)	8.8%	4.2%	35.5µM*	4.7	14.8	-10.4%
Cc1ccc(C(=O)N2CCN(CCNC(=O)C(=O)Nc3ccc(Cl)cc3)CC2)cc1	22.6%	-0.4%	1.0%	-22.3	-61.2*	1.2%
CC1CCN(CCC(=O)N2CCCc3c2c(=O)oc2ccc(O)cc32)CC1	-4.1%	-12.0%	3.1%	-7.5	-63.1*	-10.6%
Cc1ccc(/C=C2/CNC/C(=C/c3ccc(C)cc3)C2=O)cc1	u	-4.4%	1.2%	-4.7	-50.8*	u
CCc1ccccc1NC(=O)c1cc(S(=O)(=O)N2CCC(C)CC2)cn1C	-16.2%	0.3%	1.7%	62.0*	x	2.1%
COC(=O)c1c(NC(=O)c2ccc(S(=O)(=O)N3CCCCC3)cc2)sc2c1CCN(C)C2	-0.9%	x	29.4%	-4.6	x	1.3%
CCCC(=O)OCC(=O)NCc1ccc(Cl)cc1	-1.6%	1.4%	x	1.4	12.6	-15.6%
Cc1cccc(NC(=S)NCc2ccc3c(c2)OCO3)c1	0.1%	-3.0%	-0.5%	2.1	10.8	-6.5%
Cn1ccc2cc(S(=O)(=O)N3CCCC(C(=O)NCc4ccc(F)cc4)C3)ccc21 (stereo not given)	u	x	-9.6%	1.5	x	7.5%
Cc1cc(NCCCO)n2nc(-c3cccs3)cc2n1	2.0%	10.2%	x	2.7	-10.6	12.4%
CC1CCC(C(C)C)C(OC(=O)COC(=O)c2ccc(N)cc2)C1 (stereo not given)	u	17.8%	-10.0%	23.3	2.7	-20.3%
COc1ccc(C(=O)/C=C2/C(=O)Nc3ccccc32)cc1	u	-1.8%	-2.0%	-11.2	u	u
CC(=O)c1ccc(N2CCN(C(=O)CCc3nnc4n(C)c(=O)c5sccc5n34)CC2)cc1	22.4%	-2.1%	-5.9%	-2.2	x	4.1%
CC(C)(C)OC(=O)N1CCC(c2c(C(=O)NC3CCN(Cc4ccccc4)CC3)cnn2-c2ccc(F)cc2F)CC1	-11.0%	x	0.9%	-19.0	x	1.1%
COc1ccc(-c2nc3cnccn3c2NCc2ccccc2)cc1SC1CCCCC1	u	-4.9%	u	40.4*	97.0	148.9%
Oc1ccc(Nc2nc3ccccc3nc2Nc2ccc(O)cc2)cc1	-81.4%	-39.5%	31.6µM*	-8.0	u	u
SMILES	GLP-1R inv ag	GLP1R ag	ClpP mod	DRD3 agonist	D3 antag	GLP1R cytotox
COc1ccc(CNC(=O)c2ccc(-c3nc(CSc4ccccc4)c(C)o3)cc2)cc1	19.7%	x	4.6%	-7.3	x	1.1%
COC(=O)[C@]12CCCCC=C1N(Cc1ccccc1)C(=O)[C@H](CC(=O)NCCCCc1ccccc1)C2	u	-2.0%	0.7%	0.4	8.0	0.6%
O=C(O)c1ccc(N=Nc2c(O)ccc3ncccc23)cc1	u	-13.3%	2.2%	-8.3	-75.3*	-21.6%
O=C(Nc1ccc(Cl)c([N+](=O)[O-])c1)C(Sc1ccccc1)c1ccccc1 (stereo not given)	8.91µM*	-1.0%	-2.5%	-15.7	-6.2	u
CCOc1ccc(NC(=S)N2CCc3cc(OC)c(OC)cc3C2COc2ccc3c(C)cc(=O)oc3c2)cc1 (stereo not given)	5.9%	2.1%	8.91µM*	4.2	-13.8	-17.0%
CCCCCOc1ccc(C2C(C(C)=O)=C(C)Nc3ncnn32)cc1OC (stereo not given)	-2.0%	3.2%	11.2µM*	-5.5	43.6	1.8%
CCOC(=O)c1cccc(NC(=O)CN(C)S(=O)(=O)c2cnc[nH]2)c1	5.0%	-2.3%	-1.2%	9.0	0.1	-3.1%
CCc1ccc(NS(=O)(=O)c2ccc3[nH]cc(C(=O)NC4CCCC4)c(=O)c3c2)cc1	u	x	-23.7%	-2.0	x	-29.2%
Cc1cccc(Oc2nc3ccccn3c(=O)c2/C=C(\C#N)C(=O)NC2CCS(=O)(=O)C2)c1 (stereo not given)	14.7%	-2.3%	25.1µM*	4.3	13.4	75.8%
COc1ccc(C(C)(O)c2nc(/C=C/c3ccccc3)cs2)cc1 (stereo not given)	-2.8%	-6.8%	-23.4%	-11.7	-78.5*	0.6%
CCc1ccc(-n2c(=O)c3c4c(sc3n(CC(=O)c3ccc(Br)cc3)c2=O)CCC4)cc1	-9.4%	-1.7%	-0.5%	-10.4	x	0.7%
CCc1ccc(NC(=O)CSc2nccn2C2CCCC2)cc1	6.9%	x	-2.6%	-16.0	x	2.4%
Cc1ccccc1NC(=O)CCn1cnc2onc(-c3ccc(F)cc3)c2c1=O	-25.7%	x	-0.1%	-15.2	x	-3.7%
COc1ccc(OC)c(-c2cc(C(=O)Nc3c(C)nn(Cc4ccc(Cl)cc4)c3C)no2)c1	0.0%	20.1%	35.5µM*	41.0*	16.4	3.5%
Cc1ccc(C(=O)NC2CCN(Cc3ccccc3)CC2)cc1S(=O)(=O)N1CCOCC1	-20.9%	-1.7%	-1.1%	-34.0	-66.9*	13.9%
COc1ccc(C(=O)N(CCc2ccccc2)Cc2ccccc2)c(OC)n1	5.62µM*	15.1%	x	-2.6	0.6	6.7%
CCNC(=O)N1CCN(CCCC(c2ccc(F)cc2)c2ccc(F)cc2)CC1	u	-0.1%	0.1%	-87.8	-114.1*	-13.9%
CCN1CCCC1CNC(=O)c1cc2c(-c3ccc(Cl)cc3)nn(C)c2s1 (stereo not given)	u	-4.6%	4.5%	-10.3	u	u
COc1ccccc1CNC(=O)COCc1cc(-c2ccc3c(c2)OCO3)on1	-22.6%	x	-7.6%	8.5	x	5.2%
COCCNC(=O)CCC1CCN(C/C=C/c2ccccc2OC)CC1	6.1%	-4.8%	x	-20.0	-55.7*	-6.3%
